Only some compounds are listed: those with a hit (about 0.82% of all), similar ones and a draw of the others.
Cardiac RTF inh: cardiac RTF calcium desensitization; P19429+P45379; IANBD-labeled cardiac RTF, Ca2+ fluorescence; inhibition, % at 7.15 µM; hit rate 0.12% among 340,000;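 active = inhibition above the mean inhibition of all tested compounds plus 3 SD, cut at about 17% in these data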;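 also: assay run at fixed EC70 calcium of 1.6 mM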
Keap1 Nrf2 FP: disrupts human Keap1 binding to Nrf2 peptide | Q14145 | Keap1 Kelch-Nrf2 peptide fluorescence polarization, 1536-well | inhibition, % at 9.4 µM | hit rate 0.15% among 340,000; in the data active = inhibition above about 12%;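 also: human Keap1 Kelch domain with fluorescein labeled Nrf2 9mer peptide probe; higher means more block of Keap1 binding to Nrf2 peptide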
Target sequence (Q14145 whole entry, looked up, the tested form may be a part): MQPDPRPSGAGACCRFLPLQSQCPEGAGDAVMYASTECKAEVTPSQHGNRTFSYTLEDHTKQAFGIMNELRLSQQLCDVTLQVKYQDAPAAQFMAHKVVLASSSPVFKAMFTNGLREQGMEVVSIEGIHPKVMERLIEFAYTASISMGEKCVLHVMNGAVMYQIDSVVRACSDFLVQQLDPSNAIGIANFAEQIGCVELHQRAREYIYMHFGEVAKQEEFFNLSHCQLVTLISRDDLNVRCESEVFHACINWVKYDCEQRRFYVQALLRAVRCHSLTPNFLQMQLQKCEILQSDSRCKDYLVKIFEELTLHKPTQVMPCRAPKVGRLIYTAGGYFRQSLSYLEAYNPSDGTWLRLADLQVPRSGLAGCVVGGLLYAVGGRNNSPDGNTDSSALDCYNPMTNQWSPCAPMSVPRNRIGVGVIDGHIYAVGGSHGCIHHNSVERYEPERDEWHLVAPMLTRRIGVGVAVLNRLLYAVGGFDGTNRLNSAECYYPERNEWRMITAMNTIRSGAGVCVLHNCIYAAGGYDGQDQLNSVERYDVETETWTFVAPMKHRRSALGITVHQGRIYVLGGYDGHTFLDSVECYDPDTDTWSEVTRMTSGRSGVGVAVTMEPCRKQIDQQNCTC
E coli Lon inh: inhibits E. coli Lon protease. AID 602123. hit rate 0.42% among 360,000. P0A9M0. purified E. coli Lon protease, fluorescence polarization. inhibition, % at 7.94 µM; in the data active = inhibition above about 13%, passing the limit was not always enough
cardiac RTF act: increases calcium sensitivity of human cardiac regulated thin filaments | activation, % at 7.2 µM | hit rate 0.24% among 340,000 | P19429+P45379 | IANBD-labeled TnC RTF fluorescence at EC20 calcium; 0% EC20 calcium, 100% full calcium;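 active = activation above the mean over all tested compounds plus 3 SD, cut at about 30% in these data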;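 also: rise in fluorescence read as greater calcium sensitivity of cardiac thin filaments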
LANA DNA inh: blocks KSHV LANA C-terminal domain binding to DNA. MBP-C-LANA/FAM-LBS DNA binding, fluorescence polarization. inhibition, % at 9 µM. hit rate 0.078% among 340,000. AID 504423;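 active = highest replicate inhibition at or above 60% at 9 µM, even if other replicates fall short; inactive = all replicates below 60% inhibition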
E coli Lon conf: confirmation of E. coli Lon protease inhibitors; purified E. coli Lon, fluorescence polarization; hit rate 31% among 1,400; AID 602230; inhibition, % at 7.94 µM; shares compounds with E coli Lon inh; in the data active = inhibition above about 16%
Large screens that a line does not name were inactive (follow-up assays come after a bar, where shown).

Cc1cc(NC(=O)CCC(=O)N(Cc2ccco2)C2(C(=O)NC3CCCCC3)CCCCC2)no1	E coli Lon inh 21 | E coli Lon conf inactive
CCCCn1c(N)c(N(CC(C)C)C(=O)CC(NC(=O)c2ccccc2Cl)c2ccccc2)c(=O)[nH]c1=O (stereo not given)	none (no result: Cardiac RTF inh, Keap1 Nrf2 FP, cardiac RTF act, LANA DNA inh)
COc1cc(C(CC(=O)N2CCCC2)c2c(OC)cc(OC)c3ccc(=O)oc23)cc(OC)c1OC (stereo not given)	E coli Lon inh 37.0 | E coli Lon conf inactive
COCCN(C(=O)c1ccc(C)o1)c1c(N)n(CC(C)C)c(=O)[nH]c1=O	none
S=C(Nc1ccc(N2CCOCC2)cc1)Nc1ccc2nc(-c3ccco3)c(-c3ccco3)nc2c1	E coli Lon inh 43.1 | E coli Lon conf 84.5
O=C1NC[C@H](CCCCN2C[C@H](Cc3ccccc3)N(Cc3ccccc3)C(=O)C2=O)N(CCC2CCCCC2)C1=O	none (no result: Cardiac RTF inh, Keap1 Nrf2 FP, cardiac RTF act, LANA DNA inh)
CCCCC1=CC2=C(c3ccco3)C(=O)C(C)(OC(=O)c3ccc(OC)cc3)C(=O)C2=CN1CCc1ccccn1 (stereo not given)	E coli Lon inh 37 | E coli Lon conf inactive
O=C(N/N=C/c1ccccc1)C(=O)N/N=C/c1ccccc1	E coli Lon inh 20 | E coli Lon conf inactive
Cc1c(C(=O)N2CCN(S(=O)(=O)c3ccccc3)CC2)oc2ccc(Br)cc12	E coli Lon inh 35 | E coli Lon conf inactive
COc1cccc(C(=O)CN2C(=O)C(C)(C)Oc3ccc(C(=O)N4CCOCC4)cc32)c1	E coli Lon inh 128 | E coli Lon conf inactive
O=c1cc(-c2ccccc2Cl)oc2cccc(O)c12	none
COc1cc(C(=O)OCC(=O)N2CCCCCC2)c([N+](=O)[O-])cc1OC	none
CCCCn1c(SC(C)C(N)=O)nc2cc(C(=O)OC)ccc2c1=O (stereo not given)	none
COc1ccc(S(=O)(=O)N(C)CC(=O)NCCCN2CCOCC2)cc1C	none
Cc1ccc(/C=N/N=C/c2ccc(C)cc2)cc1	none
NCC(=O)NCC(=O)NC[C@H]1O[C@@H](n2cnc3c(N)ncnc32)[C@H](O)[C@@H]1O	none
COc1cc([N+](=O)[O-])ccc1NC(=O)CN1CCc2cc(OC)c(OC)cc2C1	E coli Lon inh 42 | E coli Lon conf inactive
CCOc1ccc(N2C(=O)CC(N)C2=O)cc1 (stereo not given)	E coli Lon inh 18 | E coli Lon conf inactive
COc1cc2[nH]c(=S)nc(NCc3ccccn3)c2cc1OC	E coli Lon inh 26 | E coli Lon conf 57
CSC1=NC(=O)/C(=C/c2ccc(SC)cc2)S1	E coli Lon inh 25 | E coli Lon conf inactive
O=C(O)CC(SCC(=O)Nc1ccc(S(=O)(=O)N2CCCC2)cc1)C(=O)O (stereo not given)	E coli Lon inh 17 | E coli Lon conf inactive
CN(C)Cc1ccccc1-c1cccc2nccn12	E coli Lon inh 17 (no result: Cardiac RTF inh, Keap1 Nrf2 FP, cardiac RTF act, LANA DNA inh) | E coli Lon conf inactive
Cc1ccc(-c2[nH]c3cc(C(=O)NCCCn4ccnc4)ccc3c(=O)c2O)cc1	E coli Lon inh 125.0 | E coli Lon conf 92.1
Nc1ncnc2c1ncn2[C@@H]1O[C@H](CNC(=O)[C@@H](N)Cc2ccccc2)[C@@H](O)[C@H]1O	none
CCOC(=O)CSc1nc2ccc(C)cc2cc1C#N	none
Nc1ccn([C@@H]2O[C@H](CNCc3cccc(OC4CCCC4)c3)[C@@H](O)[C@H]2O)c(=O)n1	none (no result: Cardiac RTF inh, Keap1 Nrf2 FP, cardiac RTF act, LANA DNA inh)
O=C1CC(C(=O)Nc2ccccc2C(=O)O)C(c2ccccc2)O1 (stereo not given)	E coli Lon inh 19 | E coli Lon conf inactive
CC(=O)Nc1cccc(/C(C)=N/NC(=O)c2cccc(S(=O)(=O)N3CCCC3)c2)c1	none (no result: Cardiac RTF inh, Keap1 Nrf2 FP, cardiac RTF act, LANA DNA inh)
Nc1nc(C2CC(=O)OC23CCCCC3)cs1 (stereo not given)	none
CCN(CCCNc1cc2c(c(N)c1S(=O)(=O)O)C(=O)c1ccccc1C2=O)c1ccccc1	none (no result: Cardiac RTF inh, Keap1 Nrf2 FP, cardiac RTF act, LANA DNA inh)
CC(=O)NC(c1ccc(F)c(F)c1)c1nc(-c2cnn(C)c2)cs1 (stereo not given)	none (no result: Cardiac RTF inh, Keap1 Nrf2 FP, cardiac RTF act, LANA DNA inh)
F[B-](F)(F)c1cnc2ccccc2c1	none
CS(=O)(=O)c1sc2nc(-c3cccs3)cc(-c3ccccc3)c2c1N	E coli Lon inh 20 | E coli Lon conf inactive
C=CCC[C@H](CCCCC)OC(=O)/C=C/[C@@H](O)[C@H](O)C[C@H](O)CC=C	none (no result: Cardiac RTF inh, Keap1 Nrf2 FP, cardiac RTF act, LANA DNA inh)
Cc1cc(NC(=O)CCC(=O)N(Cc2ccccc2)C2(C(=O)NC3CCCCC3)CCCC2)no1	none
O=C(c1ccc(Br)o1)N1CCN(C23CC4CC(CC(C4)C2)C3)CC1	E coli Lon inh 29 | E coli Lon conf inactive
CCOc1ncccc1C(=O)OCC(=O)Nc1cc(S(=O)(=O)N(CC)CC)ccc1C	E coli Lon inh 13 | E coli Lon conf inactive
CCOc1ccc(NC(=O)NCC2CCN(c3ccc(OC)cc3)C2)cc1 (stereo not given)	E coli Lon inh 23 | E coli Lon conf inactive
COc1ccc(-c2cc(=O)c3ccc(O)cc3o2)cc1OC	none (no result: Cardiac RTF inh, Keap1 Nrf2 FP, cardiac RTF act, LANA DNA inh)
CCOc1ccc(N2C(=O)CC(NCC3CCCO3)C2=O)cc1 (stereo not given)	E coli Lon inh 16 | E coli Lon conf inactive
CCOC(=O)C(=C1Nc2ccccc2N1)n1c(-c2cnccn2)nc2ccccc21	none (no result: Cardiac RTF inh, Keap1 Nrf2 FP, cardiac RTF act, LANA DNA inh)
Cc1ccc2c(c1)c(C)c(C)n2CC(O)Cn1nc(C)c(Br)c1C (stereo not given)	E coli Lon inh 14.8 | E coli Lon conf 23.5
CC(C)(C)c1cc(NC(=O)C2(C)CCN2C(=O)C2(c3ccccc3)CC2)no1 (stereo not given)	none (no result: Cardiac RTF inh, Keap1 Nrf2 FP, cardiac RTF act, LANA DNA inh)
CC(=O)O[C@@H](Cc1ccc(O)cc1)C(=O)CC(C)C	none (no result: Cardiac RTF inh, Keap1 Nrf2 FP, cardiac RTF act, LANA DNA inh)
Cc1cccc(C)c1-n1nnnc1C1(C)CCC(=O)N1CCCN1CCOCC1 (stereo not given)	none (no result: Cardiac RTF inh, Keap1 Nrf2 FP, cardiac RTF act, LANA DNA inh)
CCOc1ccc(NC(=O)CC2C(=O)Nc3ccccc3N2C(=O)c2ccccc2)cc1 (stereo not given)	E coli Lon inh 15 | E coli Lon conf inactive
CC(=O)Nc1ccc2c(c1)Cc1cc(N3C(=O)C=CC3=O)ccc1-2	none
Cn1ncc2cc3c(Nc4ccc(Cl)cc4)cccc3nc21	none (no result: Cardiac RTF inh, Keap1 Nrf2 FP, cardiac RTF act, LANA DNA inh)
O=C1C2=C(SCCS2)C(=O)N1CCCO	E coli Lon inh 41 | E coli Lon conf 55
Oc1cc(CNCc2ccccc2)c(O)cc1CNCc1ccccc1	E coli Lon inh 52 | E coli Lon conf inactive
c1cncc(Nc2c3ccccc3nc3ccccc23)c1	E coli Lon inh 25 | E coli Lon conf inactive
CCN(CC(=O)NCc1ccc(F)cc1)CC(=O)Nc1ccc(Br)cc1F	E coli Lon inh 22 | E coli Lon conf inactive
CCOC(=O)C1(C)CCN1C(=O)c1cncc(Br)c1 (stereo not given)	none (no result: Cardiac RTF inh, Keap1 Nrf2 FP, cardiac RTF act, LANA DNA inh)
COCCCn1c(=NC(=O)c2ccncc2)c(C#N)cc2c(=O)n3cccc(C)c3nc21	E coli Lon inh 38 | E coli Lon conf 22
O=C(Nc1cccc(S(=O)(=O)N2CCCCCC2)c1)C1CC(=O)N(c2ccc3c(c2)OCCO3)C1 (stereo not given)	E coli Lon inh 22 | E coli Lon conf inactive
CC[n+]1ccccc1/C=C/c1ccc(N(C)C)cc1	none
COc1ccc(CNC(=O)CC[C@H]2O[C@@H](n3cnc4c(NC(=O)c5ccccc5)ncnc43)[C@H](O)[C@@H]2O)cc1	none (no result: Cardiac RTF inh, Keap1 Nrf2 FP, cardiac RTF act, LANA DNA inh)
COc1ccc([C@H]2N[C@]3(CCCN(Cc4ccc(C)cc4)C3=O)[C@H]3C(=O)N(Cc4ccccc4)C(=O)[C@@H]23)cc1	none (no result: Cardiac RTF inh, Keap1 Nrf2 FP, cardiac RTF act, LANA DNA inh)

From PubChem
